Fam108B inh = counter-screen for RBBP9 inhibitors: inhibitors of mouse Fam108B; inhibition, % at 9.51 µM; recombinant Fam108B, FP-Rh probe fluorescence polarization; 300,000 compounds, 0.33% hits;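 active = inhibition above the screen mean inhibition plus 3 SD, computed separately per campaign, cut at about 18% in these data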;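 also: inhibitors lower polarization as less probe binds the enzyme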
PME-1 primary = blocks human protein phosphatase methylesterase 1; inhibition, % at 5.9 µM; 320,000 compounds, 0.53% hits; recombinant PME-1, FP-Rh probe fluorescence polarization; Q9Y570; AID 2130;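 active = inhibition above the campaign mean of all compounds plus 3 SD, cut at about 26% in these data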;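 also: competitive labeling of PME-1 active site by serine hydrolase directed probe; inhibitors block probe labeling so polarization falls and inhibition rises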
Target sequence (Q9Y570 whole entry, looked up): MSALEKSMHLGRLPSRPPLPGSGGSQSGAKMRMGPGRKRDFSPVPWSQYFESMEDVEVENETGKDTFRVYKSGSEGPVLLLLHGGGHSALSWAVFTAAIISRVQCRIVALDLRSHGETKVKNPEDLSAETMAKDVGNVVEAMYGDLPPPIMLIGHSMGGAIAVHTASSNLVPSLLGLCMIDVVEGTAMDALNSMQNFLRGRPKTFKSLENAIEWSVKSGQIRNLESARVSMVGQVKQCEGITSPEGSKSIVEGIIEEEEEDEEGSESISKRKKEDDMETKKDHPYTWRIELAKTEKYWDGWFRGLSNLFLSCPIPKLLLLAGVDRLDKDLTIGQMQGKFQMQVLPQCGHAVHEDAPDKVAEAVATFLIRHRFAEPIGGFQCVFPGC
PAFAH2 inh = PAFAH2 (human) inhibition. Q99487. recombinant PAFAH2, FP-rhodamine activity probe, fluorescence polarization. inhibition, % at 3.39 µM. 340,000 compounds, 0.99% hits;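 active = inhibition above the mean over all tested compounds plus 3 SD, cut at about 30% in these data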;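 also: inhibitors block probe labeling of enzyme so polarization drops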
pPAFAH FP inh = inhibitors of human plasma PAF acetylhydrolase (pPAFAH); Q13093; recombinant pPAFAH, FP-rhodamine probe fluorescence polarization; inhibition, % at 3.39 µM; 330,000 compounds, 1.5% hits; AID 463082;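 active = inhibition above the mean inhibition across the screen plus 3 SD, cut at about 25% in these data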;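 also: inhibitors block binding of the rhodamine activity-based probe so polarization drops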
PAFAH1B3 FP inh = PAFAH1B3 (human) inhibition; AID 492972; inhibition, % at 3.39 µM; recombinant PAFAH1B3, FP-rhodamine probe, fluorescence polarization; Q15102; 340,000 compounds, 0.28% hits;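 active = inhibition above the screen-wide average of all tested compounds plus 3 SD, cut at about 25% in these data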
PAFAH1B2 FP inh = inhibitors of human PAFAH1B2; recombinant PAFAH1B2, FP-rhodamine activity probe, fluorescence polarization; P68402; inhibition, % at 3.39 µM; 340,000 compounds, 1.2% hits;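 active = inhibition above the mean of all tested compounds plus 3 SD, cut at about 24% in these data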
Target sequence (P68402 whole entry, looked up): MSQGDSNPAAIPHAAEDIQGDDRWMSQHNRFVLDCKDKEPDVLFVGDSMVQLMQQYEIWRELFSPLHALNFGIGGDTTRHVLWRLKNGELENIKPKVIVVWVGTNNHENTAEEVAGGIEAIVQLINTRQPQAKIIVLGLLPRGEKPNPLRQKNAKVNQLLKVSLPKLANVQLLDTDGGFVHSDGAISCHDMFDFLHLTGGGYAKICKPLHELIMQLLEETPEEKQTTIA
Of the large screens only hits and unclear results are named; the others gave an inactive call. In the library only some 2.8% were active in any assay of this set; here they are far more common.

CCc1ccc(C(=O)N2CCN(c3ccc(NC(=O)c4cccnc4)cc3)CC2)cc1	none
CCOc1ccc(NS(=O)(=O)c2ccc(C(=O)N3CCC3)cc2)cc1	pPAFAH FP inh 46.1
CCOC(=O)Cc1csc(NC(=O)c2sc3nc4ccc(C)cc4cc3c2N)n1	PME-1 primary 58.0
Cc1c(NC(=O)/C(C#N)=C/c2ccc(-c3ccccc3Cl)o2)c(=O)n(-c2ccccc2)n1C	pPAFAH FP inh 27.4
CCC(=O)NC(=S)Nc1ccc(NC(=O)c2cc3ccccc3o2)c(OC)c1	none (no result: PAFAH2 inh, PAFAH1B3 FP inh, PAFAH1B2 FP inh)
CCOC(=O)c1cnc2c(C)cc(Cl)cc2c1N1CCN(C)CC1	none
COc1cccc(-n2cc(CNC(=O)C3CCC(=O)N(C4CC4)C3)cn2)c1 (stereo not drawn)	none
O=S(=O)(NC1C2CC3CC(C2)CC1C3)c1ccccc1 (stereo not drawn)	PAFAH1B2 FP inh 26 (no result: Fam108B inh)
Oc1ccc(C23CC4CC(CC(C4)C2)C3)cc1O	PAFAH1B2 FP inh 61.1
O=S(=O)(Nc1ccc2c(c1)nc1n2CCN(Cc2ccccc2)C1)c1ccccc1	pPAFAH FP inh 26
COC(=O)c1c[nH]n2c(=O)c(Cl)c(C)nc12	none
CCCCCCCN=CC1=C(O)CC(c2ccccc2)CC1=O (stereo not drawn)	PAFAH1B2 FP inh 26
Cc1ccnc(NC(c2ccccc2O)c2oc(CO)cc(=O)c2O)c1 (stereo not drawn)	none
CCOc1ccc(NC(=O)COC(=O)c2ccc3ncsc3c2)cc1OCC	none (no result: Fam108B inh, PME-1 primary, pPAFAH FP inh)
CS(=O)(=O)C1=NSC2=NC(=O)/C(=C\c3ccc(OS(=O)(=O)c4ccccc4)cc3)C(=N)N21	PAFAH1B2 FP inh 25
COc1ccc(-c2c(C)c3ccc(O)cc3oc2=O)cc1	none
N#CC1=C(c2ccc(-c3ccccc3)cc2)COC1=O	pPAFAH FP inh 26
COc1ccc(C(=O)CCC(=O)N2CCN(c3ccc([N+](=O)[O-])cc3)CC2)cc1	none
COc1ccc(NS(=O)(=O)c2ccc(O)c(C(=O)OCC(=O)NC(C)C3CC4CCC3C4)c2)cc1 (stereo not drawn)	pPAFAH FP inh 31
CCS(=O)(=O)N1Cc2ccccc2CC1C(=O)Nc1nnc(SCc2ccc(F)cc2)s1 (stereo not drawn)	pPAFAH FP inh 25
COc1ccc(CNC(=O)CCCC(=O)Nc2cccc(Br)c2)cc1	none
CC/C(=N\NC(=O)c1nnn(-c2nonc2N)c1-c1cccc(OC)c1)c1ccc(C)cc1	none
COc1ccc(-c2ccc(CCC(=O)O)n2Cc2ccco2)cc1	pPAFAH FP inh 28
COc1ccc2nc(NC(=O)CSc3nnc(N)s3)sc2c1	none
Cc1ccc(NC(=O)CN(C)C(=O)c2cc(-c3ccco3)nc3ccccc23)cc1	pPAFAH FP inh 32.2
Cc1ccccc1SCc1noc(C(=O)NCC2CCCO2)c1C(=O)O (stereo not drawn)	none
CCc1ccc(OCC(=O)OCC(=O)NC2CCCC(C)C2C)cc1 (stereo not drawn)	none (no result: Fam108B inh, PME-1 primary)
COc1ccc(S(=O)(=O)NNC(=O)C2COc3ccccc3O2)cc1[N+](=O)[O-] (stereo not drawn)	none
CC(=O)N(CCC1(C(C)C)CCOC(C)(C)C1)C(C)c1cccs1 (stereo not drawn)	none
Cc1ccc(-c2cnc(C3CC3)o2)cc1S(=O)(=O)Nc1ccccc1	pPAFAH FP inh 30.5
CCOc1cc(/C=N/NC(=O)c2cccc([N+](=O)[O-])c2)ccc1OS(=O)(=O)c1ccccc1	PME-1 primary 41
O=C1C(CCCNC(=S)NCc2ccccc2)NC(=S)N1Cc1ccccc1 (stereo not drawn)	PAFAH1B2 FP inh 25.0
Cc1ccc(S(=O)(=O)c2nc(S(=O)(=O)c3ccccc3)sc2N2CCN(C)CC2)cc1	pPAFAH FP inh 31
O=C(COC(=O)CC1CC2CCC1C2)Nc1ccccc1Cl (stereo not drawn)	PAFAH2 inh 44.6, pPAFAH FP inh 28.4 (no result: Fam108B inh, PME-1 primary)
O=C(CCSc1ccc(Cl)cc1)NN=C1CCCCCC1	PAFAH1B2 FP inh 25
O=C(COC(=O)/C=C/c1cccc(Cl)c1)Nc1c(F)cccc1F	none (no result: Fam108B inh, PME-1 primary)
Cc1ccc(-c2csc3ncnc(Nc4ccc(N5CCOCC5)cc4)c23)cc1	pPAFAH FP inh 30
CN(CC(=O)Nc1cccc(F)c1)C(=O)c1cc([N+](=O)[O-])ccc1N1CCOCC1	none
CCC1CCC/C1=N\NC(=O)c1cc(C)[nH]n1 (stereo not drawn)	pPAFAH FP inh 34
O=C(Oc1ccc(-c2ccccc2)cc1)c1ccco1	PAFAH1B2 FP inh 32.4 (no result: Fam108B inh, PME-1 primary, pPAFAH FP inh)
Cc1ccc(Cc2cnc(N3C(=N)SC(C)C3=O)s2)cc1 (stereo not drawn)	pPAFAH FP inh 25, PAFAH1B2 FP inh 75
CCCc1nc2c(=O)n(C)c(=O)nc-2n(C)n1	PAFAH2 inh 60.1, PAFAH1B3 FP inh 78.5, PAFAH1B2 FP inh 35.6 (no result: Fam108B inh, PME-1 primary, pPAFAH FP inh)
O=C(C1CCC(Cn2c(=S)[nH]c3ccccc3c2=O)CC1)N1CCN(c2ccccc2)CC1 (stereo not drawn)	none
O=S(=O)(Nc1cccnc1)c1ccc(Cl)c(C(F)(F)F)c1	PAFAH1B2 FP inh 26
CC1(c2ccc(OC(F)F)cc2)NC(=O)N(CC(=O)N2c3ccccc3NC(=O)C2(C)C)C1=O (stereo not drawn)	none (no result: Fam108B inh)
CCCNC(=O)c1ccc2c(=O)c(O)c(-c3cccc(Br)c3)[nH]c2c1	pPAFAH FP inh 28.3
CC(NC(=O)C(C)N1c2cccc3cccc(c23)S1(=O)=O)c1ccccc1 (stereo not drawn)	none
COC(=O)c1cccc(C#CC(NP(=O)(c2ccccc2)c2ccccc2)c2ccccc2)c1 (stereo not drawn)	PME-1 primary 31
N#CC1=C(N)C2=CCCC[C@H]2[C@H](c2ccc(Br)cc2)C1(C#N)C#N	pPAFAH FP inh 28
Cc1ccc(S(=O)(=O)Oc2ccc(/C=C3/C(=N)N4C(=NC3=O)SN=C4S(C)(=O)=O)cc2)cc1	PAFAH1B2 FP inh 50
CC(C)n1cnnc1SCC(=O)Nc1cccnc1Cl	none (no result: Fam108B inh, PME-1 primary)
O=C1CC(c2ccco2)CC(O)=C1C=Nc1cc(Cl)ccc1Cl (stereo not drawn)	none
Cc1csc(C(=O)NCC(=O)NNC(=O)c2cccc(Cl)c2)c1	none
O=C(O)c1cccc(S(=O)(=O)N(Cc2ccccc2)c2ccccc2Cl)c1	none (no result: Fam108B inh, PME-1 primary, pPAFAH FP inh)
CCS(=O)(=O)N1Cc2ccccc2CC1C(=O)NCCc1c[nH]c2ccccc12 (stereo not drawn)	none
Nc1nc(CSc2n[nH]c(-c3ccccc3)n2)nc(Nc2ccccc2)n1	none
CSc1nc2nccc(-c3ccc(Oc4ccccc4)cc3)n2n1	pPAFAH FP inh 29.6
CC(C)(C)c1ccc(N/N=C(\C#N)S(=O)(=O)C(C)(C)C)cc1	pPAFAH FP inh 33
Cc1ccsc1/C=C/C1=Cc2c(sc(NC(=O)CSc3n[nH]c(N)n3)c2C#N)C(C)(C)C1	pPAFAH FP inh 32
O=C1c2cccc3c([N+](=O)[O-])ccc(c23)C(=O)N1O	none
O=C(CN1CCN(c2cccc(C(F)(F)F)c2)CC1)NCc1ccccc1	none
O=C(NCc1n[nH]c(=S)n1-c1ccc(Br)cc1)c1ccc(S(=O)(=O)N2CCCCC2)cc1	PAFAH1B2 FP inh 30

High-throughput results deposited in PubChem by The Scripps Research Institute Molecular Screening Center.
